Reference: the supplement of paper PMC10127200
Counter-ions that a name gives are not always drawn.

How the values were obtained:
Experiment in all cases: Euclidean distance of Cell Painting phenotypic profile (signed KS, 77 features) to DMSO centroid (dimensionless distance); 5 or 10 uM (library dependent); higher = stronger phenotypic change vs DMSO (phenoactivity)
Conditions in all cases: 48 h
786-O = test system: 786-O
Summary of the method: (§1)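 Library compounds were applied at 10 or 5 uM, depending on the library, with 0.1% DMSO final, for 48 h to five cancer lines and a healthy fibroblast line. After staining, cells were imaged confocally at 20X across 9 fields per well, and Harmony extracted 77 features, each scored as a signed Kolmogorov-Smirnov statistic against vehicle wells on the same plate. Phenoactivity is the Euclidean distance between each profile and the median vehicle profile, with profiles first plate-position corrected, correlation-weighted and averaged over replicates at the top dose.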

A549 = test system: A549
Summary of the method: as §1

DU145 = test system: DU145
Summary of the method: as §1

FB = test system: FB
Summary of the method: as §1

HEPG2 = test system: HEPG2
Summary of the method: as §1

OVCAR4 = test system: OVCAR4
Summary of the method: as §1

Row | SMILES | Euclidean distance (786-O) | Euclidean distance (A549) | Euclidean distance (DU145) | Euclidean distance (FB) | Euclidean distance (HEPG2) | Euclidean distance (OVCAR4)
1 | N[C@H](CO)C(=O)O [(R)-Serine] | 1.31 | 1.48 | 0.909 | 0.797 | 0.786 | 1.43
2 | Cc1ccc(Nc2nccc(N(C)c3ccc4c(C)n(C)nc4c3)n2)cc1S(N)(=O)=O [Pazopanib] | 2.13 | 1.89 | 2.31 | 2.44 | 1.94 | 1.78
3 | O=C(O)CCCc1cc2cc(Cl)ccc2n1S(=O)(=O)c1ccc2ncsc2c1 [Lanifibranor(IVA-337)] | 0.7 | 0.787 | 0.862 | 0.874 | 0.544 | 1.53
4 | O=C(Cn1cnnn1)N[C@@H]1C(=O)N2C(C(=O)O)=C(CSc3nncs3)CS[C@H]12 [Ceftezole sodium] | 0.633 | 1.39 | 1.36 | 0.846 | 0.929 | 0.929
5 | Cc1cccc(CN2CCN(C(c3ccccc3)c3ccc(Cl)cc3)CC2)c1 (stereo not drawn) [Meclizine 2HCl] | 1.66 | 1.27 | 0.732 | 1.06 | 0.511 | 1.51
6 | c1cncc(CN2CCC(n3ncc4c(N5CCOCC5)nc(-c5ccc6[nH]ccc6c5)nc43)CC2)c1 | 4.57 | 4.67 | 4.08 | 4.59 | 3.78 | 3.57
7 | CC(C)C[C@@H](C=O)NC(=O)[C@H](CC(C)C)NC(=O)[C@H](CC(C)C)NC(=O)OCc1ccccc1 | 3.8 | 3.23 | 3.14 | 3.41 | 3.64 | 4.07
8 | CC(C)N(CCCNC(=O)Nc1ccc(C(C)(C)C)cc1)C[C@H]1O[C@@H](n2ccc3c(N)ncnc32)[C@H](O)[C@@H]1O | 1.04 | 0.769 | 0.92 | 1.18 | 0.5 | 0.755
9 | Cc1cnc(CNC(=O)c2c(=O)c3ccc(N4CCCN(C)CC4)nc3n3c2sc2ccccc23)cn1 | 2.93 | 3.26 | 2.7 | 3.86 | 2.18 | 3.31
10 | CC(C)(O)c1cc(Nc2cc(Oc3cn(C4CC4)nc3C3CCOCC3)ccn2)ccn1 | 0.999 | 0.879 | 1.32 | 1.38 | 1.09 | 1.36
11 | CS(=O)(=O)c1cccc(C[C@H](NC(=O)c2c(Cl)cc3c(c2Cl)CCN(C(=O)c2ccc4ccoc4c2)C3)C(=O)O)c1 [Lifitegrast] | 1.08 | 0.823 | 1.53 | 1.16 | 0.431 | 1.27
12 | Cn1c(Cn2ccc(C(F)(F)F)c(Oc3cc(Cl)cc(C#N)c3)c2=O)n[nH]c1=O [Doravirine (MK-1439)] | 1.23 | 0.8 | 1.11 | 1.13 | 0.593 | 0.914
13 | Clc1ccc2c(c1)CCc1cccnc1C2=C1CCNCC1 [Desloratadine] | 1.38 | 0.811 | 1.51 | 1.83 | 2.17 | 1.88
14 | COc1cc(OC2CCN(C)CC2)ccc1Nc1ncc2c(n1)n(C1CCCC1)c(=O)n2C | 1.53 | 2.28 | 1.39 | 2.84 | 1.78 | 1.83
15 | c1cnc2cc3c(cc2n1)[C@@H]1CNC[C@H]3C1 [Varenicline Tartrate] | 0.702 | 0.985 | 0.786 | 0.802 | 0.459 | 1.05
16 | O=c1[nH]c(=O)n([C@H]2C[C@H](O)[C@@H](CO)O2)cc1/C=C/Br [Brivudine] | 1.21 | 0.849 | 0.765 | 1.07 | 0.725 | 0.962
17 | CCOC(=O)CCNc1cc(N2CCc3ccccc3CC2)nc(-c2ccccn2)n1 | 2 | 2.58 | 2.35 | 2.56 | 2.41 | 1.95
18 | O=C(NCC(O)CO)c1c(I)c(C(=O)NCC(O)CO)c(I)c(N(CCO)C(=O)CO)c1I (stereo not drawn) [Ioversol] | 0.684 | 0.636 | 0.983 | 0.679 | 0.876 | 1.14
19 | CC(C)(C(=O)c1cccnc1)c1cccnc1 [Metyrapone] | 1.56 | 1.55 | 0.902 | 1.36 | 0.932 | 1.85
20 | CS(=O)(=O)N1CCN(Cc2cc3nc(-c4cccc5[nH]ncc45)nc(N4CCOCC4)c3s2)CC1 | 2.85 | 2.71 | 1.63 | 2.18 | 1.4 | 1.83
21 | NC[C@@H]1O[C@H](O[C@H]2[C@@H](O)[C@H](O[C@@H]3[C@@H](O)[C@H](N)C[C@H](N)[C@H]3O[C@H]3O[C@H](CO)[C@@H](O)[C@H](O)[C@H]3N)O[C@@H]2CO)[C@H](N)[C@@H](O)[C@@H]1O [Paromomycin Sulfate] | 1.05 | 1.06 | 0.88 | 1.2 | 0.817 | 1
22 | C[C@H]1NCc2cc(-c3ccc4c(=O)c(C(=O)O)cn(C5CC5)c4c3OC(F)F)ccc21 [Garenoxacin] | 0.629 | 0.876 | 0.678 | 1.54 | 0.463 | 1.08
23 | Cc1cc(NS(=O)(=O)c2ccc(N)cc2)no1 [Sulfamethoxazole sodium] | 1.09 | 0.64 | 1.01 | 0.902 | 0.561 | 1.28
